Sampled rows, rich in hits. Any-hit rate of the full collection: about 1.6%.
CR mimetic SO = yeast age-related superoxide inhibition as caloric restriction mimetic | superoxide response (% of plate mean), % at 10 µM | S. cerevisiae aged cells, superoxide DHE fluorescence; stronger effect = lower value | 330,000 tested, 0.18% active;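 active = superoxide response under a set limit, about three screen SD below normal, cut at about 65% in these data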;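 also: yeast aged for seven days with compound at 30 °C before DHE staining; 100% = average MFI of all compound-treated wells on the plate with controls excluded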
Efflux pump mplx = antifungal efflux pump inhibition, Nile Red retention; AID 485275; S. cerevisiae Candida pump triplex; 330,000 tested, 0.44% active; inhibition, % at 10 µM;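 active = plate passing quality check with inhibition over a set limit, or well fluorescence over plate mean plus 4 SD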;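 also: Nile Red retained in pooled yeast measured as flow cytometry median fluorescence; 0% = buffer negative control and 100% = Enniatin B positive control; higher means more Nile Red kept so more efflux inhibition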
GRK2 aptamer HTS = human GRK2 inhibition via aptamer displacement. P25098. bead flow cytometry, FAM-aptamer displacement from GRK2. inhibition of aptamer binding, % at 10 µM. 330,000 tested, 0.59% active. AID 488847;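 active = inhibition of aptamer binding above 40%, roughly 3 SD of noise, on plates passing a quality check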;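 also: median bead fluorescence of bound FAM aptamer so fluorescent compounds give negative values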
Target sequence (P25098 whole entry, looked up): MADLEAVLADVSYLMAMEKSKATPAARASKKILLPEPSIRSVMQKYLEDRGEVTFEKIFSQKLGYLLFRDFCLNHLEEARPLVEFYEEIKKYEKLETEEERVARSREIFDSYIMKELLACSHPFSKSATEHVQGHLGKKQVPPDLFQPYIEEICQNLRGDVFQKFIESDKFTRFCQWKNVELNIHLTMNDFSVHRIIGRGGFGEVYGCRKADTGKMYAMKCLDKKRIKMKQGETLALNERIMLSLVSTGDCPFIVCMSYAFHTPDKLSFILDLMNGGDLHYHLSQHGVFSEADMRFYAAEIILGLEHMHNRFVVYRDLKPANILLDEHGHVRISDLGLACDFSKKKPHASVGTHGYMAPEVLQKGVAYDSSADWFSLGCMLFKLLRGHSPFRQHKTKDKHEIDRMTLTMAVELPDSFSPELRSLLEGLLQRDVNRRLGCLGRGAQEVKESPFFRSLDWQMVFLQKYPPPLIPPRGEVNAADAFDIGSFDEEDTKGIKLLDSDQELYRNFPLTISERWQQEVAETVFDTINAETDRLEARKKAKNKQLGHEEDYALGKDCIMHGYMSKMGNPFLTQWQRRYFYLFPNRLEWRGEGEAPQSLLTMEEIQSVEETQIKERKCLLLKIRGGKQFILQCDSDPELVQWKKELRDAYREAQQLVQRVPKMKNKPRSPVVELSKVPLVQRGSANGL
ATG4B inh = ATG4B (human) cysteine protease inhibition; ATG4B cleavage of LC3-PLA2, NBD-HPC fluorescence, 1 h; inhibition, % at 8.33 µM; 340,000 tested, 0.51% active; in the data active = inhibition above about 40%
Cmpd fluor yeast = counter-screen for efflux pump inhibitors: compound fluorescence. shares compounds with Efflux pump mplx. S. cerevisiae AD/pABC3, flow cytometry. fluorescence ratio to DMSO, % at 10 µM. 1,700 tested, 4% active. AID 588517;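 active = fluorescence ratio to DMSO above its plate's cutoff, the plate mean ratio plus 5 SD, cut at about 210% in these data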;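 also: unstained yeast with no Nile Red so the signal is compound autofluorescence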
CaMdr1 efflux inh = Candida Mdr1 efflux pump inhibition; 1,700 tested, 1% active; AID 588518; inhibition, % at 10 µM; S. cerevisiae AD/CaMDR1, Nile Red efflux, flow cytometry; shares compounds with Efflux pump mplx; in the data active = inhibition above about 26%;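 also: 0% = DMSO vehicle and 100% = reference inhibitor; higher means more Nile Red retained so more efflux inhibition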
Cdr2 pump inh = inhibitors of Candida albicans Cdr2 efflux pump. shares compounds with Efflux pump mplx. 1,700 tested, 4% active. S. cerevisiae AD/CaCDR2, Nile Red retention, flow cytometry. Nile Red retention ratio vs DMSO, % at 10 µM; in the data active = Nile Red retention ratio vs DMSO above about 190%;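 also: higher ratio means more blocking of Cdr2 efflux of the dye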
Cdr1 pump inh = blocks the Candida albicans Cdr1 efflux pump in yeast; S. cerevisiae AD/CaCDR1, Nile Red efflux, flow cytometry; inhibition, % at 10 µM; shares compounds with Efflux pump mplx; 1,700 tested, 1% active;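 active = inhibition above the screen-wide mean plus twice its standard deviation, cut at about 32% in these data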
Numbers without * were called inactive; . = no result shown.

SMILES	CR mimetic SO	Efflux pump mplx	GRK2 aptamer HTS	ATG4B inh	Cmpd fluor yeast	CaMdr1 efflux inh	Cdr2 pump inh	Cdr1 pump inh
Cc1cc(C)c(OCC(=O)Nc2ccccc2N2CCOCC2)c(C)c1	104	11*	1	20	87	0	110	0
CC(=O)N1c2ccc(S(=O)(=O)N3CCC(C(=O)Nc4cccc(C)c4)CC3)cc2CC1C (configuration not stated)	99	0	0	-5	.	.	.	.
COc1cc(C)ccc1OCC(=O)Nc1nnc(C2CC2)s1	122	0	0	7	112	0	106	0
COc1cccc(CNC(=O)CN2C(=O)COc3ccc(S(=O)(=O)N4CCCC4)cc32)c1	76	0	3	-1	.	.	.	.
CN(Cc1ccccc1Br)C(=O)CN1C(=O)NC2(CCCCCC2)C1=O	106	0	0	-20	.	.	.	.
COc1ccc(/C=N\NC(=O)c2ccccc2OC)cc1COc1c(F)c(F)c(F)c(F)c1F	106	9.2*	1	-5	99	0	101	0
Cc1[nH]c(=O)[nH]c(=O)c1/C=N/NC(=O)[C@H](C)N	102	0	1	-1	.	.	.	.
CC(=O)Nc1ccc(O)cc1[N+](=O)[O-]	94	0	0	0	.	.	.	.
O=C(COc1ccccc1)Nc1nnc(COc2ccccc2)s1	96	0	2	2	74	0	89	0
O=[N+]([O-])c1ccc(N2CCc3ccccc3C2)nc1	102	0.6*	0	8	110	0	131	0
COc1cccc(C2c3c(C)nn(-c4ccc([N+](=O)[O-])cc4)c3N=C3C(=O)Nc4ccccc4N32)c1 (configuration not stated)	97	0.4*	6	-24	103	0	98	0
Nc1ncnc2c(C3OC(CO)C(O)C3O)scc12 (configuration not stated)	.	.	.	-1	.	.	.	.
Cc1cc(NS(=O)(=O)c2ccc(NC(=O)C(CC(C)C)N3C(=O)c4ccccc4C3=O)cc2)nc(C)n1 (configuration not stated)	98	0.9*	5	-3	100	0	97	0
COc1ccc(-c2nc(NC(=O)CSc3nnc(C)s3)ns2)cc1	100	0.8*	0	-12	100	0	101	0
CCCCCCCCCCCC1=C(O)C(=O)C=C(O)C1=O	91	0	2	-35	.	.	.	.
O=C(Nc1ccccc1C(=O)NCCCN1CCOCC1)c1ccc(F)cc1	92	0	0	-1	.	.	.	.
c1csc(-c2nc3c4ccccc4c4ccccc4c3[nH]2)c1	121	0.4*	0	-11	105	0	91	0
Cc1ccccc1NC(=O)c1ccc(NC(=O)c2ccco2)cc1	95	0	0	3	113	0	98	0
O=C(OCc1ccc(C(=O)c2ccccc2)cc1)c1cccc(-c2nnc(-c3ccccc3)o2)c1	94	1	2	7	.	.	.	.
CCCSc1nc(C)c(-c2csc(C(C#N)=C3CCCC3)n2)cc1C#N	95	0.9*	0	-1	108	0	114	0
O=C(NCc1ccc(/C=N\NC(=O)C(=O)Nc2ccccc2Br)o1)C(=O)Nc1ccccc1	97	0.7*	1	8	102	0	109	0
CCC(C)(C)NC(=O)C(c1ccccc1F)N(C(=O)c1ccn[nH]1)c1ccccc1 (configuration not stated)	100	0.4*	0	1	93	0	108	0
Cc1[nH]nc(SCC(=O)Nc2ccc(C#N)cc2)c1[N+](=O)[O-]	114	0	0	11	.	.	.	.
C/C(=N\NC(=O)CSCc1ccccc1Br)c1cccc([N+](=O)[O-])c1	98	6.5*	1	-4	100	0	96	0
CC(C)(C)NC(=O)c1nc2nc(-c3ccccc3)cc(C(F)(F)F)n2n1	90	8.2*	1	-3	103	0	98	0
SMILES	CR mimetic SO	Efflux pump mplx	GRK2 aptamer HTS	ATG4B inh	Cmpd fluor yeast	CaMdr1 efflux inh	Cdr2 pump inh	Cdr1 pump inh
COc1ccc(NC(=O)COC(=O)c2c3c(nc4ccccc24)CCCC3)cc1	105	0	3	-23	.	.	.	.
COc1ccc(Nc2nc(N)c(C(=O)c3ccc(F)cc3)s2)cc1	107	12*	0	-18	98	0	96	0
O=C(Nc1ccc(CN2CCOCC2)cc1)c1cccc(-c2cc3ccccc3oc2=O)c1	80	0	0	-30	.	.	.	.
Cc1ccc2c(CC(=O)NCC3(N4CCOCC4)CCCCC3)coc2c1C	91	0	0	0	.	.	.	.
CC(NC(=S)Nc1c(Br)cccc1OC(F)F)C(C)(C)C (configuration not stated)	100	0	0	15	.	.	.	.
Cc1cnc(NC(=O)c2cc(S(=O)(=O)N(C)C)ccc2N2CCCC2)s1	131	0	0	-5	.	.	.	.
CCOC(=O)c1cnc2c(C#N)c(C)nn2c1-c1ccccc1	85	0	0	-14	.	.	.	.
CC(=O)Nc1ccccc1OC(C)C(=O)NC(C)c1ccc(F)cc1 (configuration not stated)	66	5.8*	0	-3	117	0	131	0
Cc1ccc(NC(=O)C[n+]2cc(-c3ccccc3)n3c2CCC3)c(C)c1	102	0	.	-2	89	0	87	0
CN1C/C(=C\c2ccc(N3CCOCC3)cc2)C(=O)/C(=C/c2ccc(N3CCOCC3)cc2)C1	97	0.8*	4	-11	99	0	114	0
O=[N+]([O-])c1ccc(O)c(/C=N/n2cnnc2)c1	84	0	1	12	.	.	.	.
COc1ccc(S(=O)(=O)N2CCCCC2)cc1NC(=O)c1cccc(S(=O)(=O)N2CCOCC2)c1	.	.	.	-13	.	.	.	.
Cc1ccc(-c2nc3s/c(=C\c4ccco4)c(=O)n3n2)cc1	106	0.8*	2	3	97	0	97	0
CCOc1cc(C2C3=C(CCCC3=O)Nc3nc(C(=O)OC)nn32)ccc1OC (configuration not stated)	123	1.4*	1	1	103	0	99	0
Cc1cccc(NC(=O)Cn2nc(-c3ccco3)ccc2=O)c1C	87	0	2	4	.	.	.	.
COc1cccc(CNC(=O)c2nnn(CC(=O)Nc3ccc4c(c3)OCO4)c2N)c1	104	0	0	-7	.	.	.	.
O=C(c1cscn1)N1CCCC(N2CCN(c3ccc(F)cc3)CC2)C1 (configuration not stated)	92	0	5	1	.	.	.	.
N#CC(C(=O)NCc1ccccc1)c1nc2ccccc2nc1N1CCCC1 (configuration not stated)	121	0.9*	3	-12	102	0	104	0
NC(=O)c1nc(-c2cccs2)nc2c1[nH]c(=O)n2-c1ccc(F)cc1	111	0	16	-1	103	0	106	0
Cc1ccc(NC(=O)N2C3CCCC2CC(NC(=O)C(C)(C)C)C3)cc1 (configuration not stated)	95	0	1	-8	.	.	.	.
Cc1c(O)c2c(=O)n(-c3ccccc3)c(-c3ccccc3)cc2oc1=O	104	0	0	-3	.	.	.	.
